Assay outcomes deposited in PubChem BioAssay by Broad Institute.
Tg IFNy HTS: T. gondii growth inhibition under IFN-gamma. Toxoplasma gondii growth in IFN-gamma-treated host cells; stronger effect = lower value. activity change, negative = inhibition, % (test concentration not listed). 3.8% of 69,000 active; in the data active = activity change below about -70%, passing the limit was not always enough;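 also: host cells are HeLa cells infected with Toxoplasma gondii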
Active calls of the source: *; ! = a repeat was not active. Only a selection was taken, and hits are over-represented in it overall.

SMILES	Tg IFNy HTS
COc1ccccc1C(CCNS(=O)(=O)c1ccccc1)c1ccc2c(c1)OCO2 (centres undefined)	-74.7*
O=C1CNC(=S)N1CCc1ccccn1	19.1
Cc1cccc(CN2CCc3onc(CN(C)C)c3C2)n1	-2.0
COc1cc(C)c(C)cc1S(=O)(=O)NCCc1csc(-c2ccc(Cl)cc2)n1	-12.1
CNC(=O)[C@H]1CC2CN(Cc3ccc4c(c3)OCO4)CC2N1C(C)=O (some centres undefined)	-6.2
Cc1nc(C)n(CCNS(=O)(=O)c2ccc3c(c2)NC(=O)C(C)O3)n1 (centres undefined)	15.8
CO[C@@H]1[C@H](N(C)C(=O)c2ccccc2)C[C@H]2O[C@]1(C)n1c3ccccc3c3c4c(c5c6ccccc6n2c5c31)C(=O)NC4	-84.2*
O=c1cc(-c2cccnc2)nc2cc(-c3ccco3)[nH]n12	-34.8
NS(=O)(=O)c1ccc(NC(=O)Nc2ccc(F)cc2)cc1	25.4
CCOc1cc(CCC(=O)Nc2n[nH]c(CC)n2)on1	38.8
Cc1ccc(CNC(=O)Cn2ncc3c(N4CCCCC4)ncnc32)cc1	-102.9*
COc1cccc(-c2nc3c(s2)CN(S(=O)(=O)c2ccc(C(C)C)cc2)CC3)c1	-36.6
CN(Cc1cc(C2CC2)n[nH]1)C(=O)c1cc(Cn2cnc3ccccc32)on1	-1.1
O=C(Cc1c[nH]c2ccccc12)N1CCC(O)(C(=O)O)CC1	3.5
Cc1noc(C)c1C1CCCN1C(=O)c1cc(-c2cccn2C)n[nH]1 (centres undefined)	5.5
CN(CCc1ccccn1)C(=O)c1nccnc1C(=O)O	-5.5
Cc1cc(-c2ccccc2CO)ccc1NC(=O)c1cccnc1	-28.0
CC(NCCc1ccc(O)cc1)C(O)c1ccc(O)cc1 (centres undefined)	-3.0
CC(C)CS(=O)(=O)N1CCC2(CC1)CC1(CCN(c3ncccn3)CC1)C(=O)N2C	7.0
COc1ccc(CNC(=O)c2cncc(OC(C)C)c2)cc1OC	-69.8
OCCN1CCN(CCCN2c3ccccc3Sc3ccc(Cl)cc32)CC1	-99.6*!
Cc1cc(C)c(-c2cncc(C(=O)N3CCCCC3)n2)c(C)c1	2.1
CC1CCN(c2ncnc3c2cnn3CC(=O)NCc2ccccc2)CC1	-101.4*
O=C(c1ccccn1)N1CCOCC2(CCN(Cc3ccco3)C2)C1 (centres undefined)	4.5
C[C@@H]1CN([C@H](C)CO)C(=O)c2cc(/C=C/c3ccccc3)cnc2O[C@@H]1CN(C)S(=O)(=O)c1ccccc1F	-88.4*
SMILES	Tg IFNy HTS
c1ccc(Oc2cccnc2)cc1	-0.8
CC(=O)SC1CC2=CC(=O)CCC2(C)C2CCC3(C)C(CCC34CCC(=O)O4)C12 (centres undefined)	-24.8
Cc1nc2ccc(CC(=O)NCc3nc(C4CCCCC4)no3)cc2[nH]1	-2.4
CC/C=C/CC(=O)Nc1cccc(C(=O)NC(C)(C)C)c1C	-14.7
CCC(C(=O)NCc1cc(Cl)c2c(c1)OCCCO2)n1nc(C)cc1C (centres undefined)	9.9
Cc1ccc(CN2CCC3(CC2)CC(CC(=O)NCC2CC2)c2ccccc23)o1 (centres undefined)	-29.5
Cc1ccc(C(=O)Nc2ccc(Oc3cc4cnn(C)c4cc3-c3cn[nH]c3)c(F)c2)c(=O)n1-c1ccc(F)cc1	-73.6*
COc1ccc(-c2cnc(-n3cnnc3)c(C)c2)cc1Cl	-32.0
CCOC(=O)c1c(Sc2ccccc2)cnn1C(=O)Nc1cccc(Cl)c1	-78.9*
O=C(CN1C(=O)CCc2cc(Br)ccc21)NC1CCCc2ccccc21 (centres undefined)	-94.1*
COc1ccc(CCN2C[C@@H]3CCN(C(=O)c4cnc(C)cn4)CC[C@H]3S2(=O)=O)cc1	7.8
NC(=O)c1cc2c(s1)-c1cc(Cl)ccc1SC2	-79.0*
Cc1c(C(=O)Cn2ccnc2)sc2ccc(Cl)cc12	-18.2
COCCN1CCO[C@H]2CCN(C(=O)c3sccc3C)C[C@H]21	-4.6
COC1C=COC2(C)Oc3c(C)c(O)c4c(c3C2=O)C2(C=C(NC(=O)/C(C)=C\C=C/C(C)C(O)C(C)C(O)C(C)C(OC(C)=O)C1C)C4=O)OCC(=O)O2 (centres undefined)	13.7
COCCC(=O)c1cc(-c2cnc(-c3cccnc3)nc2)cn1C	-38.6
Cc1ccc(S(=O)(=O)Nc2ccc3c(c2)C(=O)N([C@H](C)CO)C[C@@H](C)[C@H](CN(C)Cc2ccc(C(F)(F)F)cc2)O3)cc1	-20.0
c1ccc2c(c1)CCCc1cc(NCCN3CCOCC3)nnc1-2	16.6
CO[C@H]1CCN(C(=O)Cc2ccccn2)[C@H]1Cc1ccncc1	17.0
CN(CCCC1CCCO1)S(=O)(=O)NCc1ccccc1 (centres undefined)	5.3
COc1cc2c(c(OC)c1OC)-c1ccc(OC)c(=O)cc1[C@@H](NC(C)=O)CC2	-72.4*!
CCn1ncnc1CN(C)Cc1cccc2cnccc12	-20.6
O=C(CC1N=C2c3ccccc3N=C(SCc3cccc(F)c3)N2C1=O)NCCc1ccccc1 (centres undefined)	-40.3
CCc1cccc(NC(=O)Cn2ncc3c(N4CCN(c5ccccc5)CC4)ncnc32)c1	-82.4*
CCOC(=O)c1cnc2ccccc2c1NCCO	13.2
COC(=O)C1=C(C)NC(C)=C(C(=O)O[C@H]2CCN(Cc3ccccc3)C2)[C@H]1c1cccc([N+](=O)[O-])c1	-2.1
COc1ccc2ncc3c(c2c1)-c1cc(Cl)ccc1OC3	254.7
